Measured values published in PubChem BioAssay AID1779 (Sanford-Burnham Center for Chemical Genomics, 2009).
The whole screen tested about 290,000 compounds, of which about 160 (0.055%) were called active. Rule as the data show it: active = inhibition above about 50%; inactive = the rest. Shown is part of a subset that was picked to be rich in actives.

molecular target: Tyrosine-protein phosphatase non-receptor type 22 (Homo sapiens) (UniProt Q9Y2R2); test: PTPN22 lymphoid phosphatase activity blockers – biochemical, fluorescence intensity, uHTS (AID 1779); conditions: recombinant LYP phosphatase, at 11.5 µM, stronger effect = higher value;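 also: plate controls were vehicle with enzyme for no effect and no enzyme for full effect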
Sequence (Q9Y2R2 whole entry, looked up): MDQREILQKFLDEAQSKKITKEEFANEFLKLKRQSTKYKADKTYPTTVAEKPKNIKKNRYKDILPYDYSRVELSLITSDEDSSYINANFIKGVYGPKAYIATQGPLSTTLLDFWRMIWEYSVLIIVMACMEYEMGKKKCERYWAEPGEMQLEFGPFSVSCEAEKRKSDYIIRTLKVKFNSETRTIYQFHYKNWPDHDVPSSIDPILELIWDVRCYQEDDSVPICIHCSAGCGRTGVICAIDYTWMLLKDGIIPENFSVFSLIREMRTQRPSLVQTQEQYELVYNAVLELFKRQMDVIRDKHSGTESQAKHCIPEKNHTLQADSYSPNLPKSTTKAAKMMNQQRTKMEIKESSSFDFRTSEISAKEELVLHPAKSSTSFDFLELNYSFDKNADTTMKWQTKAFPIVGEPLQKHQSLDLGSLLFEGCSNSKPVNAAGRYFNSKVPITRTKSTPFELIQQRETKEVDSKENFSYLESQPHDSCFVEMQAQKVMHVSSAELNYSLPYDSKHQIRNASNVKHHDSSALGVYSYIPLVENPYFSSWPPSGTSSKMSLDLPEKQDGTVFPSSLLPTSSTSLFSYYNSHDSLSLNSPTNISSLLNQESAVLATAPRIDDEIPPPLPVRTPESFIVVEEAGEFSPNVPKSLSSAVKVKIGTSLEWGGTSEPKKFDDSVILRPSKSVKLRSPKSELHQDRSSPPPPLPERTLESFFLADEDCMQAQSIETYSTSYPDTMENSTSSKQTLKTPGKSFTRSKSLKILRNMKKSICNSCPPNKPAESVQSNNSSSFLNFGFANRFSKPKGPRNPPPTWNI

Compound	inhibition
COCCN(C(=O)c1csnn1)C(C(=O)NC1CCCCC1)c1ccc(C)cc1 (stereo unspecified)	-9.2% (inactive)
CCCc1nc(SCC(=O)c2ccc(OC)cc2)c2c(=O)n(C)c(=O)n(C)c2n1	7.4% (inactive)
Cc1ccccc1Cn1cc(NC(=O)c2cc(-c3ccco3)on2)cn1	-0.1% (inactive)
CC(C)n1c(C(=O)OCC(=O)NCc2ccc3c(c2)OCO3)cc2sccc21	-13% (inactive)
O=C(NC1CCSc2ccccc21)c1ccc(C(F)(F)F)cc1 (stereo unspecified)	-7.3% (inactive)
CCNS(=O)(=O)c1cc(S(C)(=O)=O)ccc1Cl	85.1% (active)
Cc1ccc(C(=O)c2no[n+]([O-])c2C(=O)c2ccc(C)cc2)cc1	-5.8% (inactive)
COc1cc(/C=C2\SC(=O)N(c3cccc(Cl)c3)C2=O)cc([N+](=O)[O-])c1O	92.2% (active)
COc1ccc(COC(=O)Nc2cn(C)nc2C(F)(F)F)cc1	1.1% (inactive)
O=C(O)C1CC=CCC1C(=O)Nc1ccc(F)c(F)c1 (stereo unspecified)	6.1% (inactive)
CCSc1nnc(NC(=O)C2CCCCC2C(=O)O)s1 (stereo unspecified)	66.2% (active)
O=C(O)c1ccc(-n2cccc2/C=C2/NC(=O)N(c3cccc(Cl)c3)C2=O)cc1	6.2% (inactive)
N#C/C(=C(/O)c1ccc(C(=O)c2ccccc2)cc1)c1nc2ccccc2[nH]1	-4.1% (inactive)
CC(=O)c1cccc(NC(=O)c2ccc(OC3CSC3)cc2)c1	-7% (inactive)
COc1ccc(C(=O)c2no[n+]([O-])c2C(=O)c2ccc(OC)cc2)cc1	7.8% (inactive)
COCC(=O)N(Cc1cc2ccc(C)cc2[nH]c1=O)c1cccc(C)c1	-1% (inactive)
CC(=O)c1ccc2noc(-c3cccc(C)c3)c2c1	8.5% (inactive)
c1ccc(-c2nc(-c3ccccn3)nc(-c3ccccn3)n2)nc1	-4% (inactive)
Cc1cc2oc(=O)cc(CN(C)Cc3ccccc3F)c2cc1Cl	-0.7% (inactive)
COc1ccc(NC(=O)C2CCCN(S(=O)(=O)c3c(C)n[nH]c3C)C2)c(OC)c1 (stereo unspecified)	-2% (inactive)
Cc1cc2ncc(Cl)nc2cc1C	59.3% (active)

Compound	inhibition
Cc1ccc(-n2cc(CN3CCN(C(=O)c4ncn[nH]4)CC3)c(-c3ccc(F)cc3)n2)cc1	-3.9% (inactive)
O=C(c1cc2cc(Cl)ccc2[nH]1)N1CCN(C(=O)c2ccco2)CC1	-9.3% (inactive)
O=C1CC(N2CCN(c3cccc(C(F)(F)F)c3)CC2)C(=O)N1c1ccc(F)cc1 (stereo unspecified)	4.8% (inactive)
Cc1ccc(C(=O)N/N=C\c2cccs2)cn1	1.2% (inactive)
CC(C)Cn1c(-c2ccco2)n[nH]c1=S	-1.3% (inactive)
Cc1cc(C)n(C(C)CNS(=O)(=O)c2ccccc2)n1 (stereo unspecified)	-6.8% (inactive)
C=CCN(CC=C)C(=S)NC(=O)/C=C/c1ccc(OC)cc1	8.3% (inactive)
CCOC(=O)C1=C(C)NC(=S)NC1c1ccc(-c2cccc(Cl)c2C)o1 (stereo unspecified)	8.2% (inactive)
COCCn1c(=N)c(S(=O)(=O)c2ccc(Br)cc2)cc2c(=O)n3ccccc3nc21	67.5% (active)
O=C(NC1CCN(Cc2ccccc2)CC1)C1CCCN(c2nnc(-n3cccc3)s2)C1 (stereo unspecified)	-1.4% (inactive)
O=C(CNC(=O)c1ccc(F)cc1)NCc1ccc(Cl)cc1	-3% (inactive)
COc1cccc(-n2c(=O)c3sccc3n(CC(=O)NCC3CCCO3)c2=O)c1 (stereo unspecified)	-10.8% (inactive)
Cc1nc(-c2ccc(S(=O)(=O)N3CCN(CCc4ccccc4)CC3)s2)cs1	-0.7% (inactive)
N#CC(C(=O)NC1CCCCC1)=C1CCCCC1	62.7% (active)
COc1ccc(C(=O)Nc2nc(N3C(=O)c4ccccc4C3=O)n(-c3ccccc3)n2)cc1	-1.2% (inactive)
CC(O)CNc1nc2c(c(=O)n(Cc3ccc(Cl)c(Cl)c3)c(=O)n2C)n1C (stereo unspecified)	-3.6% (inactive)
O=C(O)c1ccc(-n2c(=O)c3ccccc3c3ccccc3c2=O)cc1	-4% (inactive)
CCc1ccc2c(CC(=O)Nc3nnc(C4CC4)s3)coc2c1	-7.3% (inactive)
Cc1noc(C)c1COC(=O)c1ccc(S(=O)(=O)N2CCCCC2)cc1	-3.8% (inactive)
COc1cc(/C=C2\SC(=O)N(c3ccc(Cl)cc3)C2=O)cc([N+](=O)[O-])c1O	91.6% (active)
Cn1cccc1Cc1nnc(SCC(=O)Nc2ccccc2F)n1-c1ccc(F)cc1	8.3% (inactive)

Compound	inhibition
CCOc1ccc(C(=O)Nc2ccc(Cl)cn2)cc1Cl	80.4% (active)
CC(=O)Nc1ccc(S(=O)(=O)N2CCC(NC(=O)C(Cc3ccc(C)cc3)NC(C)=O)CC2)cc1 (stereo unspecified)	-16% (inactive)
Cc1cc2c(N=O)c(NO)ccc2[nH]1	-4.6% (inactive)
Cn1cc(Cl)c(C(=O)Nc2cnn(Cc3ccc(F)cc3)c2)n1	-1.2% (inactive)
COCCn1c(=O)c2cc3c(=O)n(CCOC)c(=O)c3cc2c1=O	-8.5% (inactive)
O=C(Nc1nccs1)c1ccc(S(=O)(=O)NCc2cccs2)cc1	84.4% (active)
Cc1cccc(C)c1NC(=O)Cn1c(=O)n(CCCC(=O)NC2CCN(Cc3ccccc3)CC2)c(=O)c2ccccc21	-5.3% (inactive)
O=C(CCCN1C(=O)/C(=C/c2cccs2)SC1=S)Nc1cc([N+](=O)[O-])ccc1O	-12.6% (inactive)
N#C/C(=C\c1ccc(OCc2ccc(Br)cc2)cc1)C(=O)Nc1cccc(C(=O)O)c1	93.4% (active)
CCOC(=O)c1ccc(NC(=S)NC(=O)COc2ccccc2)cc1	69.2% (active)
COc1cc(=O)n(C)c2ccccc12	-3.8% (inactive)
COc1ccc(C(C#N)(CCC#N)CCC#N)cc1OC	56.1% (active)
Cn1nc(-c2ccc(Cl)cc2)nc2c(=O)n(C)c(=O)nc1-2	-0.7% (inactive)
COc1ccc(NC(=O)CC2C(=O)N(Cc3ccccc3)C(=S)N2CCN2CCOCC2)cc1 (stereo unspecified)	-3.6% (inactive)
COc1ccc(C(=O)Nc2ccc(Cl)cn2)cc1Cl	0.7% (inactive)
COc1ccc(Cc2nnc(NC(=O)c3ccccc3Cl)s2)cc1OC	-9.8% (inactive)
O=C(Nc1cc(Cl)cc(Cl)c1)C(NCC1CCCO1)c1ccccc1 (stereo unspecified)	0% (inactive)
COCCn1c(=N)c(S(=O)(=O)c2ccc(F)cc2)cc2c(=O)n3ccccc3nc21	-34.1% (inactive)
Cc1ccc(N=Nc2c(O)n(CN3CCOCC3)c3ccccc23)cc1	72% (active)
